Each structure is given as a SMILES string. Results filed as inconclusive are left out. The source made the active and inactive calls. The call rests on the fitted dose curve; in most records, active means well fitted cell-killing curve with a large enough effect; inconclusive means small, poorly fitted or top-dose-only effect, or effect the other way; inactive means no such curve, though single readings can be large or run the other way.

From PubChem BioAssay (NCATS) come the findings set out here.
Potency means the concentration at half of the fitted maximal effect.

This assay can be described thus: Quantitative High-Throughput drug screen in 47 multiple myeloma cell lines against the NCATS MIPE library collection: KMS12BM_JCRB cell viability assay (AID 1918971). Further: nearly all actives have a fitted effect of over 35% in size. The following applies: KMS12BM myeloma viability, CellTiter-Glo ATP, 48 h; series mostly up to 45.8 µM. The source says:
PI: Beverly A. Mock Ph.D.
Laboratory of Cancer Biology and Genetics,
Center for Cancer Research, National Cancer Institute,
National Institute of Health, Bethesda, Maryland
Drug resistance and disease progression are common in multiple myeloma (MM) patients, underscoring the need for new therapeutic combinations. […] We hypothesized that effective combinations would reduce MYC expression and enhance p16 activity. […] These preclinical data identify potentially useful drug combinations for evaluation in drug-resistant MM and reveal potential mechanisms of combined drug sensitivity.
Described herein is the primary MIPE qHTS used to cherrypick compounds. Validated compounds were then further tested for potential synergistic activiy.
[1] Peat TJ, Gaikwad SM, Dubois W, Gyabaah-Kessie N, Zhang S, Gorjifard S, Phyo Z, Andres M, Hughitt VK, Simpson RM, Miller MA, Girvin AT, Taylor A, Williams D, D'Antonio N, Zhang Y, Rajagopalan A, Flietner E, Wilson K, Zhang X, Shinn P, Klumpp-Thomas C, McKnight C, Itkin Z, Chen L, Kazandijian D, Zhang J, Michalowski AM, Simmons JK, Keats J, Thomas CJ, Mock BA. Drug combinations identified by high-throughput screening promote cell cycle transition and upregulate Smad pathways in myeloma. Cancer Lett. 2023 Aug 1;568:216284. doi: 10.1016/j.canlet.2023.216284. Epub 2023 Jun 24. PMID: 37356470; PMCID: PMC10408729.
SEQUENCE No. (e.g., 1, 2, 3, etc.); […] (e.g., Cells, Incubation, Reagent, etc.); VALUE and DESCRIPTION.
1; Cells; 5 uL; white, solid bottom 1536-well Greiner assay plate.
2; Compounds; 23 nL; Kalypsis pin tool (Wako USA) equipped with a 1536-well pin head to transfer to the assay plates.
3; Incubation; 48 hours; 37C incubation.
4; Reagent;5uL; CellTiter Glo (Promega).
5; Detector; 425V; Luminescence; Viewlux PerkinElmer.
NOTES (numbers refer to Sequence numbers above)
1. The cell-based screening methods employed in this study were like those previously published. Briefly, the corresponding myeloma cell lines were screened in 1,536-well plates with 500 cells, 5-uL per well for inhibition of cell viability (assessed by measuring ATP levels with CellTiterGlo).
2. NCATS MIPE 4.0 library of approved and investigational drugs were added using the Kalypsis pin tool. Wells treated with DMSO only for 100% viability and media only wells for 0% viability were used as controls.
3. The assay plates were covered and incubated for 48 hours in a 37C, 5% CO2 incubator with controlled humidity.
4. After 48 hours, CellTilter-GloTM luminescent substrate mix (Promega) reagent was added to the assay plate and plates we incubated for 5 min at room temperature.
5. Signal was measured as median relative luminescence units on a ViewLux (PerkinElmer) multiplate reader.
[1] Heske CM, Davis MI, Baumgart JT, Wilson K, Gormally MV, Chen L, Zhang X, Ceribelli M, Duveau DY, Guha R, Ferrer M, Arnaldez FI, Ji J, Tran HL, Zhang Y, Mendoza A, Helman LJ, Thomas CJ. Matrix Screen Identifies Synergistic Combination of PARP Inhibitors and Nicotinamide Phosphoribosyltransferase (NAMPT) Inhibitors in Ewing Sarcoma. Clin Cancer Res. 2017 Dec 1;23(23):7301-7311. doi: 10.1158/1078-0432.CCR-17-1121. Epub 2017 Sep 12. PMID: 28899971; PMCID: PMC6636827.
`COC[C@@H](NC(C)=O)C(=O)NCc1ccccc1`: the Potency entry is “inactive”. In the case of `Cc1sc2c(c1C)C(c1ccc(Cl)cc1)=N[C@@H](CC(=O)OC(C)(C)C)c1nnc(C)n1-2`, the Potency was 0.187 µM (active). The figure for `Cn1cc(C2=C(c3cn(C4CCN(Cc5ccccn5)CC4)c4ccccc34)C(=O)NC2=O)c2ccccc21` is 23.5 µM (active). Regarding `COc1ccc2c(c1OC)CN1CCc3cc4c(cc3C1C2)OCO4` (configuration not stated), the Potency was 18.7 µM (active). With `Cn1c(CCCC(=O)O)nc2cc(N(CCCl)CCCl)ccc21` the figure was 7.43 µM (active); with `C=C(C)[C@H]1Cc2c(ccc3c2O[C@@H]2COc4cc(OC)c(OC)cc4[C@@H]2C3=O)O1`, 2.64 µM (active); with `COC1(CS(=O)c2ccccc2)CCN(CCc2c[nH]c3ccc(F)cc23)CC1` (configuration not stated), “inactive”.

For the compound `CN(C)CCN(C)CCc1ccc(Cl)c(Cl)c1`, the Potency result is “inactive”. Consider `CN(C)[C@@H]1C(=O)C(C(N)=O)=C(O)[C@@]2(O)C(=O)C3=C(O)c4c(O)cccc4[C@@](C)(O)[C@H]3C[C@@H]12`, for which the Potency is 4.18 µM (active).

Regarding `Cc1cccc(C)c1NC(=O)CN1CCCC1=O`, the Potency entry was “inactive”. For the compound `C[C@@H]1O[C@@H](O[C@H]2C[C@@H](O)[C@]3(CO)[C@H]4[C@H](O)C[C@]5(C)[C@@H](C6=CC(=O)OC6)CC[C@]5(O)[C@@H]4CC[C@]3(O)C2)[C@H](O)[C@H](O)[C@H]1O`, the Potency was 0.0662 µM (active). For the compound `CC(O)(CS(=O)(=O)c1ccc(F)cc1)C(=O)Nc1ccc(C#N)c(C(F)(F)F)c1` (configuration not stated), the Potency was 23.5 µM (active). With `COc1ccc(C(=O)c2c(C)n(CCN3CCOCC3)c3ccccc23)cc1`, the Potency entry is “inactive”. As for `N[C@@H](Cc1ccc(N(CCCl)CCCl)cc1)C(=O)O`, the Potency is 16.6 µM (active).

Regarding `CNCC(O)c1ccc(O)cc1` (configuration not stated), the Potency result was “inactive”. For `CN(C)CCc1ccc(O)cc1`, the Potency result was “inactive”. For the compound `COc1ccc(C(CN(C)C)C2(O)CCCCC2)cc1` (configuration not stated), the Potency result was “inactive”.

Turning to `COC[C@H]1OC(=O)c2coc3c2[C@@]1(C)C1=C(C3=O)C2CCC(=O)[C@@]2(C)C[C@H]1OC(C)=O` (some centres not stated), the Potency was 10.5 µM (active). `C[C@@H]1[C@@H](C(=O)C[C@H]2O[C@@H]3O[C@]4(C)CC[C@@H]5[C@H](C)CC[C@@H]([C@H]2C)[C@@]35OO4)O[C@@H]2O[C@]3(C)CC[C@H]4[C@H](C)CC[C@@H]1[C@@]24OO3`: the Potency is 0.372 µM (active). `Fc1ccc(C(OCCN2CCN(CCCc3ccccc3)CC2)c2ccc(F)cc2)cc1`: the Potency was 14.8 µM (active). For the compound `C[C@@H]1[C@@H](CC(C[C@H]2O[C@@H]3O[C@]4(C)CC[C@@H]5[C@H](C)CC[C@@H]([C@H]2C)[C@@]35OO4)C[S+](=O)([O-])c2ccc(COC(=O)N(C)C)cc2)O[C@@H]2O[C@]3(C)CC[C@H]4[C@H](C)CC[C@@H]1[C@@]24OO3` (some centres not stated), the Potency was 0.148 µM (active).

`NCC1(CC(=O)O)CCCCC1`: the Potency entry was “inactive”.
